Reference: PubChem BioAssay (NCI)
Compounds without any hit were thinned out: in the full panel of roughly 83,000, 20% have a hit.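 Each cell line was grown in a 96-well plate and treated with one concentration of compound for 48 hours. Values below 10 were considered active.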 Values without a mark were called inactive. Calls of active or inactive are those of the source.

test system: MOLT-4 leukemia; assay: NCI-60 one-dose screen, 48 h (100 = growth as untreated, 0 = no growth, -100 = all killed); conditions: 10 µM unless noted

| SMILES | growth |
| --- | --- |
| COc1ccc(-c2nc3c(c(-c4ccccc4)nn3-c3ccccc3)c(-c3ccc(N4CCN(C)CC4)cc3)c2C#N)cc1 | 69.4% |
| CCOC(=O)C(=Cc1cccc(Cl)c1)C(=O)OCC | 13.4% |
| O=C1NC(=O)c2c1c1c3ccccc3ccc1c1[nH]c3ccc(Br)cc3c21 | 9.35% (active) |
| CC1(c2ccccc2O)NN=C(/N=C/c2cccc([N+](=O)[O-])c2)N1C(Cc1c[nH]c2ccccc12)C(=O)O (configuration not stated) | 92.5% |
| CCOP(=O)(OCC)c1nc(-c2ccccc2)oc1NCc1cccnc1 | 101% |
| CCOC(=O)c1cn2ncnc(Oc3ccc(NC(=O)NC4CCCCC4)c(Cl)c3)c2c1C | 75.1% |
| COC(=O)c1cc(-c2ccccc2)[nH]c1N/N=C/c1c(Cl)cccc1Cl | -9.43% (active) |
| COc1ccc(-c2nnc(-c3ccc4c(c3)nc(-c3ccncc3)n4C3CCCCC3)o2)cc1 | 44.3% |
| CC(C)(C)c1cc(-c2nc3ccc(N4CCN(S(C)(=O)=O)CC4)cc3[nH]2)cc(C(C)(C)C)c1O | 64.6% |
| CCCCN1C(=O)/C(=c2\sc3n(c2=O)C2C(NN=3)N(CC)C(=O)N2CC)c2ccccc21 (configuration not stated) | 11.1% |
| N#Cc1nn(-c2cc(=O)[nH]c3ccc(Cl)cc23)c(N)c1C#N | -3.91% (active) |
| Cc1ccc(-n2c(=S)[nH]c3sc4c(c3c2=O)CCC(=O)C4)cc1 | 48.9% |
